# Test results reported in PubChem BioAssay (EPA / NIEHS).
# “And” between values parts separate entries of the source, which are not always exact repeats. Equal values may be shown once. Results filed as inconclusive are left out. Some compounds were tested as several samples or in several runs, with calls that do not always agree. The source made the active and inactive calls. The calls were made as follows, unless noted: active = hit-call score of the fitted dose curve at least 0.9, where 1 is the maximum; inactive = score below 0.9.
# Columns and labels:
# [1] = read-out: CD40, CD40 (gene 958); assay: BSK_IMphg_CD40: BioMAP Diversity Plus: IMphg Assay for CD40 Biomarker Activity (AID 2284288); details: primary human endothelial cells with macrophages
# Method in brief: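 Venular endothelial cells co-cultured with macrophages (human primary), CD40 measured by ELISA 24 h after dosing. Positive-direction fit vs DMSO baseline; cytotoxicity tracked by SRB total-protein staining in parallel cultures.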
# [2] = read-out: TIMP metallopeptidase inhibitor 2 (TIMP2), TIMP2 (gene 7077); assay: BSK_hDFCGF_TIMP2: BioMAP Diversity Plus: hDFCGF Assay for TIMP metallopeptidase inhibitor 2 (TIMP2) Biomarker Activity (AID 2284289); details: primary human foreskin fibroblasts
# Method in brief: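 Primary human foreskin fibroblasts in the hDFCGF system, dosed for 24 h; TIMP-2 level measured by ELISA, fitted in the positive direction against DMSO; cytotoxicity checked in parallel by sulforhodamine B total protein staining.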
# [3] = read-out: Interleukin-1 alpha (IL1a), IL1A (gene 3552); assay: BSK_IMphg_IL1a: BioMAP Diversity Plus: IMphg Assay for Interleukin-1 alpha (IL1a) Biomarker Activity (AID 2284290); details: primary human endothelial cells with macrophages
# Method in brief: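 Human venular endothelial cells co-cultured with macrophages, IMphg system. IL-1α is measured by ELISA 24 h after dosing and fitted in the positive direction against DMSO. Cytotoxicity is assessed by SRB staining of parallel cultures.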
# [4] = read-out: E-selectin (Homo sapiens) (UniProt P16581); assay: BSK_IMphg_ESelectin: BioMAP Diversity Plus: IMphg Assay for Eselectin Biomarker Activity (AID 2284291); details: primary human endothelial cells with macrophages
# Method in brief: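 Human venular endothelial cell–macrophage co-culture, E-selectin measured by ELISA 24 h after chemical dosing. Signal fitted in the positive direction against DMSO as negative control and baseline.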
# [5] = BSK_IMphg_SRB: Viability Assessment in the BioMAP Diversity Plus: IMphg Assay (AID 2284292); details: primary human endothelial cells with macrophages;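 also: measured one day after compound addition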
# Method in brief: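 Human venular endothelial cells with macrophages, 24 h after chemical dosing; total protein by 0.1% SRB staining after 10% TCA fixation, read at 560 nm. Positive-direction fitting versus DMSO baseline.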
# [6] = read-out: Macrophage colony-stimulating factor (MCSF), CSF1 (gene 1435); assay: BSK_IMphg_MCSF: BioMAP Diversity Plus: IMphg Assay for Macrophage colony-stimulating factor (MCSF) Biomarker Activity (AID 2284293); details: primary human endothelial cells with macrophages
# Method in brief: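 Co-culture of human venular endothelial cells and macrophages, 24 hours of chemical exposure. M-CSF quantified by ELISA, with parallel SRB total-protein staining for cytotoxicity; activity fitted relative to DMSO.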
# [7] = read-out: Interleukin-10 (IL10), IL10 (gene 3586); assay: BSK_IMphg_IL10: BioMAP Diversity Plus: IMphg Assay for Interleukin-10 (IL10) Biomarker Activity (AID 2284294); details: primary human endothelial cells with macrophages
# Method in brief: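 Human venular endothelial cells cocultured with macrophages, dosed 24 h; IL-10 measured by ELISA, activity relative to DMSO. Cytotoxicity assessed in parallel cultures by sulforhodamine B total-protein staining.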
# [8] = BSK_IMphg_SRB.Mphg: Macrophage Viability Assessment in the BioMAP Diversity Plus: IMphg Assay (AID 2284295); details: primary human endothelial cells with macrophages
# Method in brief: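 Venular endothelial cells co-cultured with macrophages, read 24 h after dosing. Total protein measured by 0.1% SRB staining after 10% TCA fixation, absorbance at 560 nm. Fitted in positive direction against DMSO baseline.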
# [9] = read-out: Thrombomodulin, THBD (gene 7056); assay: BSK_LPS_Thrombomodulin: BioMAP Diversity Plus: LPS Assay for Thrombomodulin Biomarker Activity (AID 2284296); details: primary human HUVEC with PBMC
# Method in brief: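 Human umbilical vein endothelial cells co-cultured with PBMC and stimulated with LPS; cell-surface thrombomodulin measured by ELISA 24 hours after compound. Gain or loss versus DMSO; cytotoxicity checked by SRB staining in parallel cultures.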
# [10] = read-out: CD69, CD69 (gene 969); assay: BSK_LPS_CD69: BioMAP Diversity Plus: LPS Assay for CD69 Biomarker Activity (AID 2284303); details: primary human HUVEC with PBMC
# Method in brief: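 Human umbilical vein endothelial cells co-cultured with PBMC under LPS stimulation, chemical exposure 24 h; cell-surface CD69 measured by ELISA and fitted in the positive direction versus DMSO.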
# [11] = IUF_NPC2c_oligodendrocyte_migration_120hr: Leibniz Research Institute for Environmental Medicine (IUF) 120-hour Neural Progenitor Cell Migration Assay for Oligodendrocyte Migration (NPC2c) (AID 2284297)
# Method in brief: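 Read-out is the mean distance of O4-positive oligodendrocytes from the sphere core edge at 120 h, normalized to radial glia migration and fitted in the gain direction against DMSO. Spheres of primary human neural progenitors differentiated on laminin under continuous compound exposure.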
# [12] = IUF_NPC2a_radial_glia_migration_120hr: Leibniz Research Institute for Environmental Medicine (IUF) 120-hour Neural Progenitor Cell Migration Assay for Radial Glia Migration (NPC2a) (AID 2284298)
# Method in brief: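 Readout: distance in um from sphere core edge to migration-area edge, derived from Hoechst nuclei density with a threshold-defined polynomial boundary. Spheres: hNPC, GW 16-19, 0.3 mm, on PDL/laminin; exposure 5 days; DMSO is baseline.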
# [13] = IUF_NPC2a_radial_glia_migration_72hr: Leibniz Research Institute for Environmental Medicine (IUF) 72-hour Neural Progenitor Cell Migration Assay for Radial Glia Migration (NPC2a) (AID 2284299)
# Method in brief: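 Human fetal neural progenitor spheres (0.3 mm) plated on poly-D-lysine/laminin in N2 differentiation medium and exposed from day 0 at 7 concentrations; radial glia migration distance from sphere edge measured at 72 h on brightfield images, mean of four directions, vs DMSO.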
# [14] = IUF_NPC2b_neuronal_migration_120hr: Leibniz Research Institute for Environmental Medicine (IUF) 120-hour Neural Progenitor Cell Migration Assay for Neuron Migration (NPC2b) (AID 2284300)
# Method in brief: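 Read-out is mean distance from sphere edge to each TUBB3-positive neuron at 120 h, expressed relative to radial glia migration distance and to DMSO baseline. Single 0.3 mm human NPC spheres differentiated on laminin under continuous compound exposure.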
# [15] = IUF_NPC3_neuronal_differentiation_120hr: Leibniz Research Institute for Environmental Medicine (IUF) 120-hour Neuronal Differentiation Assay (NPC3) (AID 2284301)
# Method in brief: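 Primary human fetal neural progenitor spheres (GW 16-19, 0.3 mm) plated on poly-D-lysine/laminin in N2 medium, exposed from day 0 for 120 h with half-medium refresh at day 3. TUBB3+ cells as percent of Hoechst nuclei in migration area; DMSO baseline.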
# [16] = IUF_NPC4_neurite_length_120hr: Leibniz Research Institute for Environmental Medicine (IUF) 120-hour Neuronal Morphology Assay for Neurite Length (NPC4) (AID 2284302)
# Method in brief: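 Human fetal cortex (GW 16-19) neural progenitor spheres, 0.3 mm, were plated on poly-D-lysine/laminin in N2 differentiation medium and exposed from day 0 for 120 h, half-feeding at day 3. Mean TUBB3+ neurite length (µm) came from skeletonized images, relative to DMSO.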
# [17] = IUF_NPC5_oligodendrocyte_differentiation_120hr: Leibniz Research Institute for Environmental Medicine (IUF) 120-hour Oligodendrocyte Differentiation Assay (NPC5) (AID 2284304; active = hit-call score of the fitted dose curve at least 0.9, where 1 is the maximum;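 also: primary human fetal neural progenitor spheres plated to migrate and differentiate; share of O4-positive cells among Hoechst nuclei found by CNN image analysis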)
# Method in brief: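 Oligodendrocyte differentiation was scored after 120 h as the O4-positive share of Hoechst-stained nuclei across the neurosphere migration area, using a trained convolutional neural network on high-content fluorescence images. Human fetal neural progenitor spheres were dosed from day 0, normalised to DMSO.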
# [18] = IUF_NPC4_neurite_area_120hr: Leibniz Research Institute for Environmental Medicine (IUF) 120-hour Neuronal Morphology Assay for Neurite Area (NPC4) (AID 2284305; active = hit-call score of the fitted dose curve at least 0.9, where 1 is the maximum)
# Method in brief: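 Human fetal cortex-derived neural progenitor spheres (0.3 mm, GW 16-19) plated on poly-D-lysine/laminin in N2 differentiation medium and exposed from day 0 for 120 h across 7 concentrations plus solvent control. Neurite area is mean pixel area per TUBB3-positive neuron via skeletonization, analysed relative to DMSO.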
# [19] = IUF_NPC2-5_cytotoxicity_120hr: Cytotoxicity Assessment at 120 hours in the Leibniz Research Institute for Environmental Medicine (IUF) Neural Progenitor Cell Migration and Differentiation Assay (NPC2-5) (AID 2284307; active = hit-call score of the fitted dose curve at least 0.9, where 1 is the maximum)
# Method in brief: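 Sphere plating starts differentiation and exposure together at day 0. Compound solution is half-replaced on day 3. At 120 h, medium supernatant is taken for an LDH membrane-integrity read based on resazurin reduction to resorufin fluorescence.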
# [20] = IUF_NPC2-5_cytotoxicity_72hr: Cytotoxicity Assessment at 72 hours in the Leibniz Research Institute for Environmental Medicine (IUF) Neural Progenitor Cell Migration and Differentiation Assay for Cytotoxicity (NPC2-5) (AID 2284306; active = hit-call score of the fitted dose curve at least 0.9, where 1 is the maximum;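 also: LDH release into supernatant measured by resorufin fluorescence marking membrane damage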)
# Method in brief: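 Human fetal (GW 16-19) neural progenitor spheres, 0.3 mm, plated on poly-D-lysine/laminin in N2 differentiation medium and exposed from day 0 to 7 concentrations plus solvent control (DMSO ≤0.1%). LDH-dependent resazurin-to-resorufin fluorescence in supernatant at 72 h.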
# Chain of E-selectin (Homo sapiens) (P16581 whole entry, looked up): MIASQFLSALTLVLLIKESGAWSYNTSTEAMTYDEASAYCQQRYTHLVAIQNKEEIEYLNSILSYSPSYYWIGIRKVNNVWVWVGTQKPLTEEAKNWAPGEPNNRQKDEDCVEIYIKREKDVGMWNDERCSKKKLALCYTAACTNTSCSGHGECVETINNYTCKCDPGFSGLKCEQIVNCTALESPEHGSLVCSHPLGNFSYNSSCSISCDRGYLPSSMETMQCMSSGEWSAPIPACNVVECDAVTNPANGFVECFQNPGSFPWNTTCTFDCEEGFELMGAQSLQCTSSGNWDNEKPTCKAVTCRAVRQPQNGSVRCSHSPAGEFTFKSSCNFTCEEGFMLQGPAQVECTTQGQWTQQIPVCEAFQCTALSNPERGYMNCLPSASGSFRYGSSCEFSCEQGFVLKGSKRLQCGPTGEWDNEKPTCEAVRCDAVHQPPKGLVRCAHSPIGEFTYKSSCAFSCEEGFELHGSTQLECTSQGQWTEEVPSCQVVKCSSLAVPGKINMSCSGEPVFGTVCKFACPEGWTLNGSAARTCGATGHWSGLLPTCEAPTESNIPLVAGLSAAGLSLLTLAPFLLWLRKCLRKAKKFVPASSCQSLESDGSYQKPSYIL
compound,measurement,setting,value
C=C(F)C(=O)OC(C(F)(F)F)C(F)(F)F,AC50,[1],5.95 µM (active)
same,outcome,[1],inactive
same,outcome,[2],inactive
same,outcome,[3],inactive
same,outcome,[4],inactive
same,outcome,[5],inactive
same,outcome,[6],inactive
same,outcome,[7],inactive
same,outcome,[8],inactive
same,outcome,[9],inactive
same,outcome,[10],inactive
OCC(F)(OC(F)(F)C(F)(OC(F)(F)C(F)(F)C(F)(F)F)C(F)(F)F)C(F)(F)F (configuration not stated),outcome,[1],inactive
same,AC50,[2],2.07 µM (active) and 198 nM (active)
same,outcome,[3],inactive
same,AC50,[4],5.64 µM (active) and 3.5 µM (active)
same,AC50,[5],6.17 µM (active)
same,outcome,[5],inactive
same,outcome,[6],inactive
same,AC50,[7],3.33 µM (active)
same,outcome,[7],inactive
same,AC50,[8],4.31 µM (active)
same,outcome,[8],inactive
same,outcome,[9],inactive
same,AC50,[10],4.81 µM (active)
same,outcome,[10],inactive
N[C@@H](CCC(=O)O)C(=O)O,outcome,[11],inactive
same,outcome,[12],inactive
same,outcome,[13],inactive
same,outcome,[14],inactive
same,outcome,[15],inactive
same,outcome,[16],inactive
same,outcome,[17],inactive
same,outcome,[18],inactive
same,outcome,[19],inactive
CCCCN(CCO)CCO,AC50,[2],4.34 µM (active)
same,outcome,[2],inactive
same,outcome,[9],inactive
same,outcome,[10],inactive
c1ccc(OCCOc2ccccc2)cc1,AC50,[2],3.6 µM (active)
same,outcome,[2],inactive
same,AC50,[9],12.3 µM (active)
same,outcome,[9],inactive
same,outcome,[10],inactive
c1ccc2scnc2c1,outcome,[11],inactive
same,outcome,[12],inactive
same,outcome,[13],inactive
same,outcome,[14],inactive
same,outcome,[15],inactive
same,outcome,[16],inactive
same,outcome,[18],inactive
same,outcome,[20],inactive
same,outcome,[19],inactive
CC(C)(CO)CO,outcome,[2],inactive
same,outcome,[9],inactive
same,outcome,[10],inactive
CCCCC(CC)COC(=O)COc1ccc(Cl)cc1C (configuration not stated),outcome,[11],inactive
same,outcome,[12],inactive
same,outcome,[13],inactive
same,outcome,[14],inactive
same,outcome,[15],inactive
same,outcome,[16],inactive
same,outcome,[18],inactive
same,outcome,[20],inactive
same,outcome,[19],inactive
CC(C)Cc1ccc(C(C)C(=O)O)cc1 (configuration not stated),outcome,[11],inactive
same,outcome,[12],inactive
same,outcome,[13],inactive
same,outcome,[14],inactive
same,outcome,[15],inactive
same,outcome,[16],inactive
same,outcome,[18],inactive
same,outcome,[20],inactive
same,outcome,[19],inactive
O=C(O)C(F)(F)OC(F)(F)C(F)(F)OC(F)(F)C(F)(F)C(F)(F)C(F)(F)F,AC50,[1],30 µM (active)
same,outcome,[1],inactive
same,outcome,[2],inactive
same,outcome,[3],inactive
same,outcome,[4],inactive
same,outcome,[5],inactive
same,outcome,[6],inactive
same,AC50,[7],46.5 µM (active) and 49.5 µM (active)
same,outcome,[8],inactive
same,outcome,[9],inactive
same,AC50,[10],36 µM (active) and 32.4 µM (active)
C=C(C)C(=O)OCCC(F)(F)C(F)(F)C(F)(F)C(F)(F)C(F)(F)C(F)(F)C(F)(F)C(F)(F)F,AC50,[1],2.53 µM (active)
same,outcome,[1],inactive
same,outcome,[2],inactive
same,outcome,[3],inactive
same,outcome,[4],inactive
same,outcome,[5],inactive
same,outcome,[6],inactive
same,outcome,[7],inactive
same,outcome,[8],inactive
same,outcome,[9],inactive
same,outcome,[10],inactive
O=S(=O)(O)C(F)(F)C(F)(F)OC(F)(F)C(F)(F)F,outcome,[1],inactive
same,outcome,[2],inactive
same,outcome,[3],inactive
same,outcome,[4],inactive
same,outcome,[5],inactive
same,outcome,[6],inactive
same,AC50,[7],47.8 µM (active) and 44.1 µM (active)
same,outcome,[8],inactive
same,outcome,[9],inactive
same,outcome,[10],inactive
CC(=O)c1ccc(C)cc1,outcome,[2],inactive
same,outcome,[9],inactive
same,outcome,[10],inactive
CCCO[Si](OCCC)(OCCC)OCCC,outcome,[2],inactive
same,outcome,[9],inactive
same,outcome,[10],inactive
O=C(O)C(F)(F)C(F)(F)C(F)(F)C(F)(F)C(F)(F)C(F)(F)C(F)(F)C(F)F,outcome,[1],inactive
same,outcome,[2],inactive
same,outcome,[3],inactive
same,outcome,[4],inactive
same,outcome,[5],inactive
same,outcome,[6],inactive
same,AC50,[7],47.1 µM (active) and 57.5 µM (active)
same,outcome,[8],inactive
same,outcome,[9],inactive
same,outcome,[10],inactive
CC(C)CCCC(C)(C)O,outcome,[2],inactive
same,outcome,[9],inactive
same,outcome,[10],inactive
CCn1cc(C(=O)O)c(=O)c2ccc(C)nc21,outcome,[2],inactive
same,outcome,[9],inactive
same,outcome,[10],inactive
